Measurements taken from PubChem BioAssay (Tox21).
Several values for one entry are separate records, joined by “and”; a condition that tells them apart may be missing. Equal entries are not always repeated. Records with an inconclusive call do not appear. Activity calls are given as the source filed them. Unless noted, the call rests on the fitted dose curve.

Assays:
[1] = Nuclear factor erythroid 2-related factor 2/antioxidant responsive element (Nrf2/ARE) small molecule agonists: luciferase reporter gene qHTS assay in human keratinocytes (AID 1919969); further: nearly all actives have a fitted effect of over 35% in size; further: potency means the concentration at half of the fitted maximal effect
[2] = molecular target: Gonadotropin-releasing hormone receptor (Homo sapiens) (UniProt P30968); assay: Human gonadotropin-releasing hormone receptor (GnRHR) small molecule agonists, calcium flux assay in GnRHR-HEK293 cells (AID 1920063); further: nearly all actives have a fitted effect of over 35% in size; further: potency means the concentration at half of the fitted maximal effect
Sequence of Gonadotropin-releasing hormone receptor (Homo sapiens) (P30968 whole entry, looked up): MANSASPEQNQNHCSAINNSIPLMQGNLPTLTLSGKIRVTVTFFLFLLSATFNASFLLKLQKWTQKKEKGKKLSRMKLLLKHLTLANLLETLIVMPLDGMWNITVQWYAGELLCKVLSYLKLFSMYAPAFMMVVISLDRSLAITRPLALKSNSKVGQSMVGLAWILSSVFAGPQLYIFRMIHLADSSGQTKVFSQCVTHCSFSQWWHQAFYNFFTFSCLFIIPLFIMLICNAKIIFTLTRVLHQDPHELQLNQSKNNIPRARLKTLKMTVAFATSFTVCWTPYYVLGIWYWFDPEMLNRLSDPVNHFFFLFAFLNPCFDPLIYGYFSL
Summary of the method: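 Cells: HEK293 stably expressing human GnRHR. Steps: overnight (18 h) culture, 1 h calcium dye loading at 37 C, compound addition, kinetic fluorescence read at 480/540 nm. Each compound tested at 15 concentrations in triplicate.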

[3] = molecular target: KiSS-1 receptor (Homo sapiens) (UniProt Q969F8); assay: Human kisspeptin (KISS1R) small molecule agonists, calcium flux assay in KISS1R-HEK293 cells (AID 1920064; active means well fitted activation curve with a large enough effect in the repeat runs; further: potency means the concentration at half of the fitted maximal effect)
Sequence of KiSS-1 receptor (Homo sapiens) (Q969F8 whole entry, looked up): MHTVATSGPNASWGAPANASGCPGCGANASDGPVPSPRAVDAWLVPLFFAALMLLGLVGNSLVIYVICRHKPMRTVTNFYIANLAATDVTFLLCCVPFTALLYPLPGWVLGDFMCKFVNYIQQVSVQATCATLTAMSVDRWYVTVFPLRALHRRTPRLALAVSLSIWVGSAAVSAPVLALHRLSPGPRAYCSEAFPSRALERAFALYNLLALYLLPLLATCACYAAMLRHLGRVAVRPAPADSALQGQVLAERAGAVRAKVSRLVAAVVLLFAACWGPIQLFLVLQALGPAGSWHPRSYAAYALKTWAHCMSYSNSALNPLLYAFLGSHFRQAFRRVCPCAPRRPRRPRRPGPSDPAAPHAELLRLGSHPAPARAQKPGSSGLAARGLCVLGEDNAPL
Summary of the method: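 Cells plated and incubated 18 h; dye added, 1 h at 37 C; compounds in DMSO pinned in; signal read at 480/540 nm every second for 3 min. Each compound tested at 15 concentrations in triplicate.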

[4] = p53 small molecule agonists, cell-based qHTS assay with human liver microsomes (AID 1963577);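 further: p53 response element beta-lactamase reporter cells with liver microsomes plus NADPH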
Summary of the method: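 16 h, 37 C exposure of p53RE-bla cells to compounds with human liver microsomes and NADPH (0.5 mg/mL final each); detection via LiveBLAzer mixture, 2 h dark at room temperature.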

[5] = p53 small molecule agonists, cell-based qHTS assay with rat liver microsomes (AID 1963578)
Summary of the method: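 With rat liver microsomes and NADPH present (0.5 mg/mL final each), p53RE-bla cells are treated with compound for 16 h at 37 C. LiveBLAzer detection mixture is then applied for 2 h at room temperature in the dark.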

[6] = p53 small molecule agonists, cell-based qHTS assay with human liver microsomes: qHTS cell viability counter screen (AID 1963579); further: nearly all actives have a fitted effect of over 45% in size
Summary of the method: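 In this multiplexed counter screen, the reporter plates were subsequently treated with CellTiter-Glo so that cell viability, reflected by luminescence, could be recorded for p53RE-bla cells dosed 16 h with compounds under microsomal activation (HLM and NADPH).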

[7] = p53 small molecule agonists, cell-based qHTS assay with rat liver microsomes: qHTS cell viability counter screen (AID 1963580); further: nearly all actives have a fitted effect of over 45% in size
Summary of the method: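 HCT-116 p53RE-bla, 4,000 cells/well, 5 h pre-incubation; cpd + rat liver microsomes 0.5 mg/mL + NADPH 0.5 mg/mL (final); 16 h, 37 C; CellTiter-Glo, 30 min RT; luminescence.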

[8] = p53 small molecule agonists, cell-based qHTS assay: qHTS cell viability counter screen (AID 1963581); further: nearly all actives have a fitted effect of over 45% in size
Summary of the method: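 Cells: HCT-116 with p53 response element-driven beta-lactamase. Treatment: 16 h, 37 C, compounds in DMSO. Read: CellTiter-Glo luminescence after 30 min RT.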

[9] = p53 small molecule agonists, cell-based qHTS assay (AID 1963582; active means well fitted activation curve with a large enough effect in the signal ratio in the repeat runs, not every such curve was filed as active; the % refers to the signal ratio)
Summary of the method: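 Quantitative HTS in p53RE-bla cells: after a 5 h settling period, compounds delivered in DMSO were left on cells for 16 h at 37 C, and reporter induction was measured as fluorescence following 2 h substrate loading.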

[10] = molecular target: 5-hydroxytryptamine receptor 2A (Homo sapiens) (UniProt P28223); assay: 5-hydroxytryptamine receptor 2A (HTR2A) small molecule antagonists, cell-based qHTS assay (AID 1963586); further: nearly all actives have a fitted effect of over 45% in size
Sequence of 5-hydroxytryptamine receptor 2A (Homo sapiens) (P28223 whole entry, looked up): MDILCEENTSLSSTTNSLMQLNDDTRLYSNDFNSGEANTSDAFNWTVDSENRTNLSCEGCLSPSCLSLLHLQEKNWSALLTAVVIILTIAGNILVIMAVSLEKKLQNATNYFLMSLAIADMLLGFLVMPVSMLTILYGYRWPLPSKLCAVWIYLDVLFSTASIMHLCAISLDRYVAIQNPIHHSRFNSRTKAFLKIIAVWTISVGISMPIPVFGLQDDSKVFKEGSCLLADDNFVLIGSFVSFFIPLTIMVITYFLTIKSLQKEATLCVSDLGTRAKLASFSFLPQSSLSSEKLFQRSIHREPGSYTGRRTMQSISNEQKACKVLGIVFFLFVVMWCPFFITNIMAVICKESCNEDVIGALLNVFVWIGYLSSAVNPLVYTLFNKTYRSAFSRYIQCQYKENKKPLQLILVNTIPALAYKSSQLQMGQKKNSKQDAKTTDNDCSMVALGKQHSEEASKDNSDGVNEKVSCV
Summary of the method: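 Antagonist-mode intracellular calcium assay: DOI (4 nM) added after 5 min compound pre-incubation at room temperature to dye-loaded HTR2A-CHO cells. Fluorescence followed for 3 min, sampled every second.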

[11] = molecular target: 5-hydroxytryptamine receptor 2A (Homo sapiens) (UniProt P28223); assay: 5-hydroxytryptamine receptor 2A (HTR2A) small molecule agonists, cell-based qHTS assay (AID 1963587); further: nearly all actives have a fitted effect of over 30% in size
Summary of the method: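 Kinetic calcium-flux fluorescence (2 min, 1 sec intervals) after compound addition in agonist mode. HTR2A-CHO cells were cultured 18 h, then dye-loaded 1 h at 37 C.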

[12] = molecular target: Muscarinic acetylcholine receptor M1 (Homo sapiens) (UniProt P11229); assay: Cholinergic receptor muscarinic 1 (CHRM1) small molecule antagonists, cell-based qHTS assay (AID 1963588); further: nearly all actives have a fitted effect of over 40% in size
Sequence of Muscarinic acetylcholine receptor M1 (Homo sapiens) (P11229 whole entry, looked up): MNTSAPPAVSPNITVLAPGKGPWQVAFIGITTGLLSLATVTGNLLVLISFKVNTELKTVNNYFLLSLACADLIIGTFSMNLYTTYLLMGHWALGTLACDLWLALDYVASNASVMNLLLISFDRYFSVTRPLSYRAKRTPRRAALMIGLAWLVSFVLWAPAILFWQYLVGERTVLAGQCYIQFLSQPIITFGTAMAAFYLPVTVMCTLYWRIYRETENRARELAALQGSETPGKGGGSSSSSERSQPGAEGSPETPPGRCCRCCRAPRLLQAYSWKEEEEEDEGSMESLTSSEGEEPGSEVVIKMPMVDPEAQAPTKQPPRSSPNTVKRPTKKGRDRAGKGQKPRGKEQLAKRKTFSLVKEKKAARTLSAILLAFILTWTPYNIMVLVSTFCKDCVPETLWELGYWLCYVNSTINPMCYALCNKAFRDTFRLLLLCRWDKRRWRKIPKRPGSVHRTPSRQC
Summary of the method: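 CHRM1-CHO calcium-flux assay, antagonist mode. Cells were seeded 18 h, dye-loaded 1 h at 37 C and given compound for 5 min at RT, then acetylcholine was added at 50nM. FDSS fluorescence was read 3 min; 15 concentrations, three runs.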

[13] = molecular target: Muscarinic acetylcholine receptor M1 (Homo sapiens) (UniProt P11229); assay: Cholinergic receptor muscarinic 1 (CHRM1) small molecule agonists, cell-based qHTS assay (AID 1963589); further: nearly all actives have a fitted effect of over 35% in size
Summary of the method: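 Agonist-mode qHTS in CHO cells stably carrying human muscarinic M1. Intracellular calcium is tracked by fluorescence every second after compound transfer; each compound runs at 15 concentrations in three independent runs.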

[14] = cAMP Responsive Elements (CRE) small molecule agonists, cell-based qHTS assay (AID 1963590)
Summary of the method: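 Agonist mode qHTS in CRE-bla HEK 293T cells: compounds dosed from DMSO for 3 h at 37 C/5% CO2, followed by LiveBLAzer B/G FRET substrate for 2 h at room temperature.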

[15] = cAMP Responsive Elements (CRE) small molecule antagonists, cell-based qHTS assay (AID 1963591; active means well fitted inhibition curve with a large enough effect in the signal ratio in the repeat runs, not every such curve was filed as active; the % refers to the signal ratio)
Summary of the method: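 Antagonist mode: test compounds are co-incubated with the adenylyl cyclase activator NKH477 (0.25 uM final) on CRE-bla HEK293T cells for 3 h at 37 °C, followed by LiveBLAzer substrate loading.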

[16] = molecular target: Beta-2 adrenergic receptor (Homo sapiens) (UniProt P07550); assay: Adrenergic beta2 receptor (ADRB2) small molecule antagonists, cell-based qHTS assay (AID 1963592); further: series mostly up to about 92 µM; nearly all actives have a fitted effect of over 50% in size
Sequence of Beta-2 adrenergic receptor (Homo sapiens) (P07550 whole entry, looked up): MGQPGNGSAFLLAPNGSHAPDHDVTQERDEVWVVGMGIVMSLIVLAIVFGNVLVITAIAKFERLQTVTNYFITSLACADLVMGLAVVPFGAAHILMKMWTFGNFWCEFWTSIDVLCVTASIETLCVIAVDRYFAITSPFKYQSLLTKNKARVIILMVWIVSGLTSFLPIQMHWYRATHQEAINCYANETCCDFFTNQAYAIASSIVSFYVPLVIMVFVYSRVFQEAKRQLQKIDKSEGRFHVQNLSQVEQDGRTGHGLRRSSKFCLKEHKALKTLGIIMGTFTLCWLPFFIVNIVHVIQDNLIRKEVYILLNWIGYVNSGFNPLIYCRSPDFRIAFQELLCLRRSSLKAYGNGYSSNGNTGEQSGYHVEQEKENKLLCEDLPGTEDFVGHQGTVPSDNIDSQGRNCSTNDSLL
Summary of the method: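 Cells (CHO, stable ADRB2 overexpression) incubated 18-20hr at 37C; compounds added from DMSO; agonist mix (1nM isoproterenol, 100uM IBMX, 25uM Ro-20-1724) added; 0.5hr RT; d2-cAMP and anti-cAMP-cryptate added; 1hr RT; 665/615 nm read.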

[17] = molecular target: Beta-2 adrenergic receptor (Homo sapiens) (UniProt P07550); assay: Adrenergic beta2 receptor (ADRB2) small molecule agonists, cell-based qHTS assay (AID 1963593);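 further: CHO cells stably overexpressing human ADRB2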
Summary of the method: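 CHO cells stably over-expressing ADRB2 were plated overnight at 37C, then dosed with compounds plus a stimulation mix containing 100uM IBMX and 25uM Ro-20-1724 for 0.5hr at room temperature. cAMP was measured by HTRF competition, 1hr.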

[18] = molecular target: D(2) dopamine receptor (Homo sapiens) (UniProt P14416); assay: Dopamine D2 receptor (DRD2) small molecule agonists, cell-based qHTS assay (AID 1963594); further: nearly all actives have a fitted effect of over 35% in size
Sequence of D(2) dopamine receptor (Homo sapiens) (P14416 whole entry, looked up): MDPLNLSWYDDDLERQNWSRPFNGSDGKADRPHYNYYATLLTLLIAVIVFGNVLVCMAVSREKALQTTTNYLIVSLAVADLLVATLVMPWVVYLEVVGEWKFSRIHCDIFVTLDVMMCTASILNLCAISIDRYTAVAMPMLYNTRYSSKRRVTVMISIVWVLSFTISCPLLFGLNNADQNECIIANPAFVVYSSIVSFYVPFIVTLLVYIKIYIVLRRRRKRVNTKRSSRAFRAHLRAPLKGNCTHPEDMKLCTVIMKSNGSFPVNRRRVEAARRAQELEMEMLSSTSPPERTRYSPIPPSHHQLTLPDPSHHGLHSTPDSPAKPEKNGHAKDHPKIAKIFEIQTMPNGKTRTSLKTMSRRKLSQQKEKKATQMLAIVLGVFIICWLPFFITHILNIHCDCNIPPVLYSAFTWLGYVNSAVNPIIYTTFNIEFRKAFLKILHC
Summary of the method: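 cAMP accumulation in DRD2-HEK293 cells measured by HTRF after 1 h detection; compounds added 10 min before NKH477 (200nM […]) forskolin-analogue stimulation, 30 min at room temperature, with Ro20-1724 present at 0.1 mM final.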

[19] = molecular target: D(2) dopamine receptor (Homo sapiens) (UniProt P14416); assay: Dopamine D2 receptor (DRD2) small molecule antagonists, cell-based qHTS assay (AID 1963595; active means well fitted inhibition curve with a large enough effect in the signal ratio in the repeat runs, with a control signal flat; the % refers to the signal ratio)
Summary of the method: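 In this cell-based antagonist screen, compounds act for 10 min at room temperature before a 30 min challenge with 12 nM quinpirole and 200 nM NKH477. cAMP is quantified by HTRF competition in DRD2-HEK293 cells containing 0.1 mM Ro20-1724.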

[20] = G protein-coupled receptor (GPCR) small molecule agonists, calcium flux assay: HEK293 wild type cell line counter screen (AID 1920065); further: potency means the concentration at half of the fitted maximal effect
Summary of the method: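 Counter-screen of the Tox21 10K library for non-specific calcium release: dye-loaded cells received compounds in DMSO and were monitored by kinetic fluorescence (480/540 nm, 3 min). Fifteen concentrations, run in triplicate.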

Measured: Potency

CCCCCCCCCCCCN1CCCC1=O
not listed: [20]
inactive: all other assays above

CCOc1ccc(N=Nc2ccc(/C=C/c3ccc(N=Nc4ccc(OCC)cc4)cc3S(=O)(=O)O)c(S(=O)(=O)O)c2)cc1
not listed: [6] | [15] | [16] | [17] | [20]
inactive: all other assays above

OCCN(CCO)c1nc(N2CCCCC2)c2nc(N(CCO)CCO)nc(N3CCCCC3)c2n1
inactive: [1] | [16] | [18] | [19]
active: [2] 15.1 µM | [3] 23.9 µM | [20] 16.9 µM

CC(=O)OCC1=C(C(=O)O)N2C(=O)[C@@H](NC(=O)CSc3ccncc3)[C@H]2SC1
not listed: [4] | [5] | [6] | [7] | [9] | [11] | [19]
inactive: all other assays above

O=c1cc(-c2ccc(O)cc2)oc2cc(O)cc(O)c12
active: [1] 8.75 µM and 9.69 µM
not listed: [5] | [9] | [14] | [15] | [16] | [17] | [20]
inactive: all other assays above

Nc1ccc(O)c([N+](=O)[O-])c1
active: [1] 19.3 µM
inactive: [2] | [3] | [20] | [7] | [11] | [12] | [13]

NNc1nc(-c2ccc(N)cc2)cs1
active: [1] 54.5 µM
not listed: [5] | [7] | [16] | [17] | [20]
inactive: all other assays above

Oc1cc(Cl)cc(Cl)c1Cl
active: [1] 49.7 µM
inactive: [2] | [3] | [20] | [8] | [11] | [12] | [13] | [16] | [18] | [19]
